APP 5UTR inh – APP translation inhibition; SH-SY5Y APP 5'UTR-luciferase reporter, luminescence; inhibition, % at 2 µM; AID 1285; 190,000 compounds, 0.82% hits;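 active = inhibition above a set limit, derived from the sample mean plus 3 SD, cut at about 45% in these data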
IEC-6 cytotox – IEC-6 cytotoxicity, counter-screen for KLF5 inhibitors; luminescence viability; inhibition, % at 5 µM; 290,000 compounds, 0.78% hits; AID 1825; in the data active = inhibition above about 22%;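 also: 0% = plate median of test compound wells and 100% = cytotoxic reference compound wells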
Ba/F3 V617F tox – lowers viability of Ba/F3 cells expressing EpoR and JAK2V617F; ATP luminescence; inhibition, % at 5.6 µM; 220,000 compounds, 1.1% hits; AID 1446;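 active = inhibition above the campaign mean plus 3 SD over all tested compounds, cut at about 24% in these data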;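 also: cytokine-independent growth of Ba/F3 cells driven by EpoR plus mutant JAK2; 0% = DMSO-treated cells and 100% = JAK inhibitor I control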
BaF3 tox – parental Ba/F3 viability inhibition as JAK2V617F counter-screen. CellTiter-Glo ATP luminescence. inhibition, % at 5.6 µM. 220,000 compounds, 1.1% hits. AID 1486;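 active = inhibition above a per-campaign cutoff, the mean inhibition of all tested compounds plus 3 SD, cut at about 27% in these data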;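 also: 0% = DMSO wells and 100% = JAK Inhibitor I control wells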
KLF5 inh – inhibitors of KLF5 expression; AID 1700; inhibition, % at 5 µM; DLD-1 KLF5 promoter-luciferase reporter, luminescence; 290,000 compounds, 0.23% hits;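 active = inhibition above a per-plate limit of that plate's mean compound inhibition plus 3 SD, cut at about 60% in these data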;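 also: 0% = DMSO wells and 100% = LY294002 at 200 µM; higher means less KLF5 promoter-driven luciferase light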
Active calls of the source: *; · = not tested or not shown. Most compounds without a hit are left out; they make up all but 1.8% or so of the library.

SMILES | APP 5UTR inh | IEC-6 cytotox | Ba/F3 V617F tox | BaF3 tox | KLF5 inh
CC(/C=C/c1ccco1)=N/NC(=O)OC(C)(C)C | -18.3 | -0.2 | 0.9 | 5.6 | 5.7
COc1ccc(/C=C2/C(=O)OCc3cc(OC)c(OC)cc32)cc1 | 81.7* | 25.6* | 56.9* | 27.6* | 30.3
Cc1cc(/C=N/n2cnnc2)c(C)n1-c1ccc(Cl)cc1 | -2.8 | 7.2 | 5.9 | 4.6 | -1.9
Nc1ccc(Br)cc1-c1nc2ccccc2[nH]c1=O | -25.0 | 38.8* | 66.2* | 100.1* | -32.0
CCN(C(=O)COC(=O)c1ccccc1SCC(=O)NC1CCCCCCC1)C1CCS(=O)(=O)C1 (stereo not drawn) | 2.1 | 0.5 | -3.8 | 2.8 | -17.7
CCOC(=O)Nc1ccc(Cc2ccncc2)cc1 | 23.0 | 0.1 | -1.6 | 0.7 | -33.4
Cc1cc(/C=C2\SC(=Nc3ccccc3)NC2=O)c(C)n1-c1ccc(S(N)(=O)=O)cc1 | 52.7* | -4.3 | 28.3* | 62.6* | -2.1
CCOc1ccc(Cc2nc(N)nc(N)n2)cc1 | -9.1 | -5.6 | -1.3 | 3.3 | -18.0
CC(C)c1ccc(NC2CCCN(C(=O)CSc3nncn3C)C2)cc1 (stereo not drawn) | · | 0.8 | · | · | -15.7
S=C(Nc1cccc(Cl)c1Cl)N1CCC2(CC1)OCCO2 | -9.6 | 4.8 | 2.8 | 29.6* | 1.0
Cc1ccc(N)c2c1OCCC2=O | -16.7 | 7.3 | 0.0 | 8.9 | -1.6
CCCCN(C(=O)c1cc2ccccc2o1)c1c(N)n(CC(C)C)c(=O)[nH]c1=O | 54.5* | 2.3 | -2.8 | 4.7 | -2.5
Cn1c(=O)n(C)c2cc(NS(=O)(=O)c3ccc(C(C)(C)C)cc3)ccc21 | 0.1 | 8.9 | 11.8 | 29.9* | -21.6
CCCCCC(=O)c1c(C)[nH]c(C(=O)OCC)c1C | -20.3 | 0.9 | -3.2 | 0.9 | -31.6
COc1ccc(C(C)(C)NC(=O)C2CCC(=O)N(C3CCCC3)C2)cc1OC (stereo not drawn) | · | 5.6 | · | · | -43.3
CS(=O)(=O)N1CCN(c2c(Cl)cccc2[N+](=O)[O-])CC1 | -0.5 | 1.4 | 4.1 | 50.9* | -6.6
COc1ccc(C(=O)C[n+]2cc(-c3ccc(OC)cc3)n3c2CCCC3)cc1 | -15.6 | 4.9 | 65.1* | 63.7* | 2.8
O=[N+]([O-])c1ccc(CN2CCOCCOCCN(Cc3ccc([N+](=O)[O-])cc3)CCOCC2)cc1 | 8.3 | -3.4 | -1.3 | 2.4 | -19.9
Cc1noc(NC(=O)c2c(-c3c(Cl)cccc3Cl)noc2C)c1[N+](=O)[O-] | · | -3.7 | -2.8 | 1.2 | -0.1
CCCCN(C(=O)c1cc2ccccc2o1)c1c(N)n(CCC)c(=O)[nH]c1=O | -0.7 | 1.9 | 3.0 | 11.4 | -9.9
Cc1ccc(C(=O)c2cc([N+](=O)[O-])ccc2N2CCCCC2)c(C)c1 | 96.2* | 89.4* | 88.1* | 86.5* | 37.5
CCc1nc2c(c(=O)c3ccccc3n2C)c(=O)n1CCc1ccc(OC)cc1 | 11.9 | 25.8* | 0.4 | 1.5 | -1.5
COc1nnc(-c2ccc(N3CCCCC3)c(N)c2)c2ccccc12 | -17.6 | 6.3 | 37.1* | 45.7* | -9.4
COc1cccc(OCCNC(=O)CSc2ccc(C(F)(F)F)cc2[N+](=O)[O-])c1 | -3.4 | 5.3 | -1.3 | 3.6 | -17.6
O=C(C[n+]1cc(-c2ccccc2)n2c1CCC2)OCc1ccccc1 | -0.6 | 5.3 | 0.7 | 3.0 | -18.3
SMILES | APP 5UTR inh | IEC-6 cytotox | Ba/F3 V617F tox | BaF3 tox | KLF5 inh
CC(=O)c1c(COC(=O)c2ccc(C)cc2)nc2ccccc2[n+]1[O-] | · | -0.3 | -3.4 | 50.8* | -20.5
CCOc1ccc(N2C(=O)CC(Sc3ccccc3C(=O)O)C2=O)c([N+](=O)[O-])c1 (stereo not drawn) | -3.8 | -3.1 | 0.5 | 10.1 | -29.2
COc1ccc(/C=N/NC(=O)c2cc(=O)[nH]c3ccccc23)cc1OC | 0.7 | 1.7 | 3.1 | 38.7* | -12.2
C=CC[n+]1ccn(-c2nc3ccccc3nc2[N-]S(=O)(=O)c2cccs2)c1 | · | -0.7 | 92.0* | 85.5* | -20.4
Cc1c(C(=O)NCC2CCCO2)oc2ccc3c(c12)C(=O)CC(C)(C)O3 (stereo not drawn) | -156.5 | 5.9 | 0.4 | 94.3* | -113.4
Cc1ccc(C)c(S(=O)(=O)N2C(=S)NC(=O)C2CC(C)C)c1 (stereo not drawn) | 76.9* | 0.8 | -1.8 | 3.3 | -26.4
CN(C)c1ccc([C@@H]2[C@@H]([N+](=O)[O-])[C@H]3C=Cc4ccccc4N3[C@H]2C(=O)c2ccc(Cl)cc2)cc1 | -44.2 | 0.0 | 6.8 | 40.0* | -0.8
Cc1ccc(-n2c(-c3ccc(Cl)cc3)c[n+]3c2CCC3)cc1 | · | -6.0 | 69.0* | 65.0* | 4.4
COc1ccc(NC(=O)C23CC4CC(C2)CC(n2cnc(Br)n2)(C4)C3)cc1Cl | 46.7* | -1.1 | -0.2 | 0.7 | -3.6
CC1=CCC2COC(c3ccc[n+](Cc4ccccc4)c3)C1C2 (stereo not drawn) | -15.6 | -1.7 | 46.3* | 66.8* | 5.7
O=C(Cn1cnc2ccccc21)Nc1ccc(SC(F)F)cc1 | 15.0 | 9.5 | 35.8* | 49.9* | -55.1
CC1CN(C(=O)CCc2cc(C(C)(C)C)c(O)c(C(C)(C)C)c2)CC(C)O1 (stereo not drawn) | · | -4.8 | · | · | -11.0

Screens as filed in PubChem.
